# Laboratory results: PubChem BioAssay (NCI)
# This is part of a sample that, as a whole, favours compounds with a hit. Of some 83,000 tested, about 20% had one in any assay.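 Compound tested at a single concentration for 48 hours in 96-well plates; a percent growth value below 10 was scored as active.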 Calls of active or inactive are those of the source.
# Tested on: UACC-62 melanoma
# Experiment: NCI-60 one-dose screen, 48 h (100 = growth as untreated, 0 = no growth, -100 = all killed)
# Conditions: 10 µM unless noted
row,Structure (SMILES),growth
1,Cn1c(N)c(N=O)c(=O)[nH]c1=O,103% (inactive)
2,O=C(CSCC(=O)N/N=C/c1ccccc1O)N/N=C\c1ccccc1O,11.2% (inactive)
3,Oc1ccc(Cc2ccc(O)c(C3CC(c4ccc(Cl)cc4)=NN3)c2)cc1C1CC(c2ccc(Cl)cc2)=NN1 (centres undefined),36.3% (inactive)
4,CSc1nc2c(c(=O)n1C)C(c1ccccc1)C1=C(N2)/C(=C/c2ccccc2)CCC1 (centres undefined),58.2% (inactive)
5,CC(C)[C@H]1CC[C@H]2[C@@H](CC[C@H]3[C@](C)(CN)CCC[C@]23C)C1,92.7% (inactive)
6,COc1ccc(OC)c(/C=C/c2nc(=S)n(-c3ccc(Cl)cc3)[nH]2)c1,42.8% (inactive)
7,CC1SC(c2c(Cl)cccc2Cl)N(NC(=O)c2[nH]c3ccc(F)cc3c2-c2ccccc2)C1=O (centres undefined),74.8% (inactive)
8,COc1ccc(COC(C)=O)cc1,111% (inactive)
9,Clc1ccc(-n2cnc3c(Cl)ncnc32)cc1Cl,85.4% (inactive)
10,COc1ccc2[nH]cc(/C=C3/C(=O)Nc4ccc(F)cc43)c2c1,73.5% (inactive)
11,O=C(CSc1nc2c(n1Nc1ccccc1)-c1ccccc1SC2)Nc1nc(-c2ccc(Cl)cc2)cs1,83.3% (inactive)
12,COc1cc(C2NC(c3ccc(Cl)cc3)C(C)C(=NC(=O)c3cnccn3)C2C)cc(OC)c1OC (centres undefined),101% (inactive)
13,O=C(c1ccccc1)c1ccccc1Cl,99.6% (inactive)
14,Nc1nonc1-c1nc2ccccc2n1CC(=O)Nc1ccc2c(c1)COC2=O,72.9% (inactive)
15,Cn1cc(-c2csc(-c3cn(C)c4ncccc34)n2)c2cc(Br)cnc21,82.9% (inactive)
16,CC(c1cc(Cl)ccc1O)c1cc(Cl)ccc1O,44.8% (inactive)
17,O=C1c2nsnc2C(=O)c2c(F)c(F)c(F)c(F)c21,-86.9% (active)
18,COc1ccc(C2=NNC(c3cc(Cc4ccc(O)c(C5CC(c6ccc(OC)cc6)=NN5)c4)ccc3O)C2)cc1 (centres undefined),49.2% (inactive)

# Tested on: LOX IMVI melanoma
# Experiment: as above
# Conditions: 10 µM unless noted
row,Structure (SMILES),growth
1,Cn1cc(-c2csc(-c3c[nH]c4ncccc34)n2)c2cc(F)cnc21,64.3% (inactive)
2,CN(C)c1nc(N)nc(Cn2c(-c3nonc3N)nc3ccccc32)n1,76.6% (inactive)
3,Cc1nn(-c2ccc(Cl)cc2)c2nc3c(nc12)c(=O)oc1ccccc13,101% (inactive)
4,Cn1cc(-c2nc(-c3c[nH]c4ncc(F)cc34)cs2)c2cccnc21,98% (inactive)
5,NC(N)=N/N=C(/c1ccccc1)c1ccc(Cl)cc1,74.4% (inactive)
6,Nc1nc(Cl)c2[nH]cnc2n1,105% (inactive)
7,O=NC1CC=CCC1c1ccccc1 (centres undefined),104% (inactive)
8,O=C1C2C3C=CC(O3)C2C(=O)N1Nc1ccccc1 (centres undefined),98% (inactive)
9,COc1ccc(-c2c3c(nn2-c2ccc(N)cc2)CCc2cnoc2-3)cc1OC,86.4% (inactive)
10,Cn1c(N)c(N=O)c(=O)[nH]c1=O,102% (inactive)
11,O=C(CSCC(=O)N/N=C/c1ccccc1O)N/N=C\c1ccccc1O,12.4% (inactive)
12,Clc1ccc(-n2cnc3c(Cl)ncnc32)cc1Cl,36.6% (inactive)
13,COc1ccc2[nH]cc(/C=C3/C(=O)Nc4ccc(F)cc43)c2c1,74.9% (inactive)
14,O=C(CSc1nc2c(n1Nc1ccccc1)-c1ccccc1SC2)Nc1nc(-c2ccc(Cl)cc2)cs1,30.4% (inactive)
15,O=C(c1ccccc1)c1ccccc1Cl,107% (inactive)
16,Nc1nonc1-c1nc2ccccc2n1CC(=O)Nc1ccc2c(c1)COC2=O,73.2% (inactive)
17,COc1ccc(/C=C(\C#N)c2ccccc2)cc1,89.7% (inactive)
18,Cn1cc(-c2csc(-c3cn(C)c4ncccc34)n2)c2cc(Br)cnc21,81.9% (inactive)
19,CC(c1cc(Cl)ccc1O)c1cc(Cl)ccc1O,30.1% (inactive)
20,O=C1c2nsnc2C(=O)c2c(F)c(F)c(F)c(F)c21,-49.4% (active)
21,CCOC(=O)/C(=C/c1ccccc1)C(=O)c1ccccc1,-26.9% (active)

# Tested on: SK-MEL-28 melanoma
# Experiment: as above
# Conditions: 10 µM unless noted
row,Structure (SMILES),growth
1,O=C(C(=O)N1CCOCC1)c1ccc(OC2OC(CO)C(O)C(O)C2O)cc1 (centres undefined),105% (inactive)
2,ClC1C2CC(c3ccccc32)C1Cl (centres undefined),108% (inactive)
3,Cc1nn(-c2ccc(Cl)cc2)c2nc3c(nc12)c(=O)oc1ccccc13,110% (inactive)
4,Cn1cc(-c2nc(-c3c[nH]c4ncc(F)cc34)cs2)c2cccnc21,111% (inactive)
5,Cc1ccc(C(O)C2=CC(=O)c3ccccc3C2=O)cc1 (centres undefined),112% (inactive)
6,NC(N)=N/N=C(/c1ccccc1)c1ccc(Cl)cc1,53.9% (inactive)
7,O=C(C(=O)N1CCCCC1)c1ccc(OC2OC(CO)C(O)C(O)C2O)cc1 (centres undefined),104% (inactive)
8,COc1cc2c(cc1OC)C1CCN3C(=O)CCC3N1CC2 (centres undefined),110% (inactive)
9,NNC(=O)C1CC2c3ccccc3C1c1ccccc12 (centres undefined),108% (inactive)
10,Nc1nc(Cl)c2[nH]cnc2n1,113% (inactive)
11,O=C(Nc1ccccc1Cl)c1cnc2ccc(C3CCNCC3)cn12,102% (inactive)
12,CC(C)[C@]12O[C@H]1[C@@H]1O[C@]13[C@]1(O[C@H]1C[C@H]1C4=C(CC[C@@]13C)C(=O)OC4)[C@@H]2OC(=O)CN(C)C,1.04% (active)
13,O=C1C2C3C=CC(O3)C2C(=O)N1Nc1ccccc1 (centres undefined),105% (inactive)
14,COc1ccc(-c2c3c(nn2-c2ccc(N)cc2)CCc2cnoc2-3)cc1OC,116% (inactive)
15,O=C(CSCC(=O)N/N=C/c1ccccc1O)N/N=C\c1ccccc1O,40.4% (inactive)
16,Oc1ccc(Cc2ccc(O)c(C3CC(c4ccc(Cl)cc4)=NN3)c2)cc1C1CC(c2ccc(Cl)cc2)=NN1 (centres undefined),57.7% (inactive)
17,CSc1nc2c(c(=O)n1C)C(c1ccccc1)C1=C(N2)/C(=C/c2ccccc2)CCC1 (centres undefined),78.7% (inactive)
18,CC(C)[C@H]1CC[C@H]2[C@@H](CC[C@H]3[C@](C)(CN)CCC[C@]23C)C1,102% (inactive)
19,COc1ccc(OC)c(/C=C/c2nc(=S)n(-c3ccc(Cl)cc3)[nH]2)c1,72.7% (inactive)
20,CC1SC(c2c(Cl)cccc2Cl)N(NC(=O)c2[nH]c3ccc(F)cc3c2-c2ccccc2)C1=O (centres undefined),71.2% (inactive)
21,COc1ccc(COC(C)=O)cc1,113% (inactive)
22,O=C(CSc1nc2c(n1Nc1ccccc1)-c1ccccc1SC2)Nc1nc(-c2ccc(Cl)cc2)cs1,72% (inactive)
23,COc1cc(C2NC(c3ccc(Cl)cc3)C(C)C(=NC(=O)c3cnccn3)C2C)cc(OC)c1OC (centres undefined),110% (inactive)
24,O=C(c1ccccc1)c1ccccc1Cl,103% (inactive)
25,Nc1nonc1-c1nc2ccccc2n1CC(=O)Nc1ccc2c(c1)COC2=O,93.1% (inactive)
26,COc1ccc(/C=C(\C#N)c2ccccc2)cc1,90.6% (inactive)
27,CC(c1cc(Cl)ccc1O)c1cc(Cl)ccc1O,33.5% (inactive)
28,O=C1c2nsnc2C(=O)c2c(F)c(F)c(F)c(F)c21,-92.5% (active)
29,CCOC(=O)/C(=C/c1ccccc1)C(=O)c1ccccc1,94.3% (inactive)
30,COc1ccc(C2=NNC(c3cc(Cc4ccc(O)c(C5CC(c6ccc(OC)cc6)=NN5)c4)ccc3O)C2)cc1 (centres undefined),79.4% (inactive)
